# MCF10A rerep: induces DNA re-replication in MCF 10a normal breast cells. MCF 10A DNA re-replication, Hoechst nuclear intensity, 48 h. Potency, µM (titrated, usually from 46.1 µM), for the others: at the top dose activity, positive = re-replication, usual class: activators. hit rate 2.9% among 350,000. AID 624296; note: % of control where 0% means no effect; nearly all actives have a fitted effect of over 50% in size
# ELG1 DNA repair: ELG1-dependent DNA repair inhibition; HEK293T ELG1-luciferase reporter, luminescence, 16 h; DNA damage induced by 5-fluorouridine; Potency, µM (top dose mostly 46.1 µM), for inactives: top-dose activity change, negative = inhibition, usual class: inhibitors; hit rate 2.3% among 330,000; AID 504467; note: % is set by controls: 0 for no effect and ±100 for the full control effect; nearly all actives have a fitted effect of over 55% in size
#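 5-Fluorouridine DNA damage + compound/DMSO, 2,000 cells/well, 16 h, 37 °C/5% CO2. ONE-Glo, 30 min RT, luminescence. Readout = decrease in reporter signal.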
# AT treatment: candidate therapy for ataxia-telangiectasia | F2112 A-T fibroblasts, KAP-1 phosphorylation AlphaLISA; neocarzinostatin DNA damage 30 min before lysis | Potency, µM (series often up to 57.5 µM), for the others: at the highest dose activation, actives largely listed as activators | hit rate 0.19% among 320,000; note: % of control where 0% means no effect; nearly all actives have a fitted effect of over 45% in size
#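 hTERT-immortalized A-T patient fibroblasts (F2112), 500 cells/well in OPTI-MEM, 1% FBS, got compounds for 60 min, then NCS for 30 min at 37C. Lysates were then assayed for phospho-KAP-1 by AlphaLISA (anti-pKAP1 donor, anti-KAP1 acceptor beads), 6 hr at 25C.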
# SW480 rerep: induces DNA re-replication in SW480 colon adenocarcinoma cells | SW480 DNA re-replication, Hoechst DNA content imaging, 48 h | Potency, µM (top dose mostly 46.1 µM), for inactives: at the highest dose re-replication activation, hits mostly activators | hit rate 1.8% among 340,000; note: % of control where 0% means no effect; nearly all actives have a fitted effect of over 55% in size
#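 Quantitative HTS format with DMSO vehicle controls; 48 hr drug incubation at 37 C, then 40 min Hoechst staining and scanning imager measurement at 405 nm excitation.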
# ELG1 genotoxic: inducers of genotoxicity in HEK293T ELG1-luciferase cells; HEK293T ELG1-luciferase reporter, luminescence, 16 h; Potency, µM (series often up to 46 µM), without a hit: at the highest dose activity change, positive = activation, most hits filed as activators; hit rate 1.3% among 330,000; note: % of control where 0% means no effect; nearly all actives have a fitted effect of over 60% in size
#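 Reporter readout depends on ELG1 protein level, which increases with genetic stress. After 16 hr compound exposure at 37 °C, luciferase activity was quantified using ONE-Glo.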
# p53 reactivation: restores transcriptional activity of mutant p53. H1299 p53-A138V BP100-luciferase reporter, luminescence, 24 h. Potency, µM (top dose mostly 92.2 µM), inactives show at the highest dose activity change, positive = activation, usual class: activators. hit rate 0.063% among 320,000; note: % of control where 0% means no effect; nearly all actives have a fitted effect of over 45% in size
#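 H1299 (p53-null), stable ts p53-A138V + BP100-Luc; 1000 cells/well, Opti-MEM/10% FBS; cpd 4 pt, 1:5; 24 h, 37 deg C, 5% CO2; detection reagent 10 min RT; luminescence.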
# * = called active by the depositor; u = inconclusive; x = no result shown. Only some compounds are listed: those with a hit (about 7.1% of all), similar ones and a draw of the others. Calls come from the whole dose curve; as a rule, active = well fitted curve in the direction sought with a large enough effect; inconclusive = small, poorly fitted or top-dose-only effect, or another doubt; inactive = no such curve, though single readings can be large; an effect the other way counts as inactive or inconclusive. Potency is the fitted concentration of half-maximal effect.
SMILES,MCF10A rerep,ELG1 DNA repair,AT treatment,SW480 rerep,ELG1 genotoxic,p53 reactivation
CN1CCN(C2=C(Cl)C(=O)N(Cc3ccccc3)C2=O)CC1,1%,-14%,7%,2%,0%,20µM*
Cc1ccc(NC2CCCN(C(=O)C3CCCCC3)C2)cc1C (stereo not given),10%,u,3%,9%,-12%,-22%
Cc1ccc(-c2[nH]c(-c3ccc(C(=O)O)cc3)nc2-c2ccccc2)cc1,9.2µM*,14%,1%,u,5%,-9%
CN(C(=O)c1ccc(NC(=O)Cc2ccc(NC(=O)C3CCCN(C(=O)C4CCC4)C3)cc2)cc1)C1CCCC1 (stereo not given),u,x,x,-1%,x,x
CCCCCCCCCCCCCCCC[n+]1cccc2ccccc21,18µM*,13µM*,-1%,u,-3%,-5%
O=S(=O)(NC1CC1)c1ccc(S(=O)(=O)N2CCCC3(CCCCC3)C2)cc1,15µM*,5%,1%,u,5%,1%
Cc1cccc(C(C)C)c1NC(=O)c1c(-c2ccccc2)noc1C,0%,-6%,-42%,5%,-7%,-5%
COc1cccc(NC(=O)CN(C2=NC3CS(=O)(=O)CC3S2)c2cccc(C)c2)c1 (stereo not given),20%,6%,-7%,0%,-8%,17%
COC(=O)C(NC(=O)c1ccccc1)c1ccccc1 (stereo not given),3%,16%,8%,1%,4%,5%
COCCOC(=O)c1c(C)oc2ccc(NS(=O)(=O)c3ccccc3)cc12,-3%,-27%,-3%,-7%,-4%,0%
COc1ccc(OC)c(NC(=O)c2cnc(Nc3ccccc3OC)c3ccccc23)c1,24%,u,11%,3.3µM*,-5%,-3%
COc1cccc(C2CC(=O)Nc3cc4c(cc32)OCCO4)c1OC(C)C (stereo not given),u,u,-1%,u,-1%,-3%
Cc1ccc(CNC(=O)Nc2ccccc2)c(C)c1,7%,u,4%,-11%,18µM*,u
CC[C@H]1c2[nH]c3ccccc3c2C[C@H]2C(=O)N(c3ccc(F)cc3)C(=O)N21,u,7.3µM*,4%,15%,2%,-1%
Cc1cccc(C(=O)O[C@@H]2[C@H](Cc3ccccc3)NS(=O)(=O)[C@H]3C[C@@H]4C=C[C@]23O4)c1,6%,12%,7%,-6%,-1%,12%
CCOC(=O)C1(Cc2cccc(Cl)c2)CCCN(C(=O)c2ccoc2C)C1 (stereo not given),u,-21%,-9%,16µM*,-5%,-1%
CC(C)C(C(=O)NC1CCCC1)N(CC1CCCO1)C(=O)CNS(=O)(=O)c1ccc(F)cc1 (stereo not given),0%,8%,8%,-22%,3%,1%
Cc1nc(NC(=O)c2ccc(Cl)cc2)sc1Cc1ccc2c(c1)OCO2,2.9µM*,u,-4%,5.8µM*,8%,-16%
O=C(Nc1ccc2c(c1)OCCO2)c1cccc(Br)c1,1%,u,-11%,-1%,2.6µM*,31%
NS(=O)(=O)c1ccc(CCNc2ncnc3c2c(-c2ccccc2)cn3-c2ccc(F)cc2)cc1,u,16µM*,9%,1%,-8%,-17%
O=C(Cc1ccccc1[N+](=O)[O-])NCC1(c2cccc3c2OCO3)OCCO1,-2%,x,x,1%,x,x
CCCN(CCC)CCNC(=O)c1cc2c(-c3ccccc3F)nn(C)c2s1,94%,4%,14%,u,-4%,2%
CCC(C)Nc1nc(N)c([N+](=O)[O-])c(Nc2cc(OC)ccc2OC)n1 (stereo not given),u,23µM*,4%,1%,-1%,-3%
C=CCc1c(C)nc(SC)nc1Nc1ccc(C(=O)O)cc1,u,u,3%,-17%,5%,-15%
CCOC(=O)c1nc(Nc2cccc(C)c2)c2ccccc2n1,-2%,16µM*,-2%,-2%,-6%,1%
SMILES,MCF10A rerep,ELG1 DNA repair,AT treatment,SW480 rerep,ELG1 genotoxic,p53 reactivation
COc1ccc(OC)c(-c2cc(C3CCN(c4cc(Cl)nc(N)n4)CC3)[nH]n2)c1,21µM*,u,-6%,u,-11%,-6%
CC1=NN(C(=O)c2nn(C)cc2Br)C(O)(C(F)(F)F)C1 (stereo not given),u,-10%,0%,13µM*,-2%,22%
COc1ccc(/C=C2\SC(N3CCCCC3)=NC2=O)cc1OC,15%,u,-11%,-7%,u,5%
Cc1ccc(CNC(=O)CSc2nc3n[nH]c(C)c3c(=N)n2-c2cccc(C)c2)cc1,u,u,x,13%,-11%,-3%
CCOC(=O)CCc1c(C)c2ccc3c(c2oc1=O)CN(CCCO)CO3,7.3µM*,5%,u,u,-1%,-5%
COc1cc(OC)cc(C(=O)/C=C2\Sc3ccccc3N2C)c1,u,u,9%,u,u,2%
Cc1ccc(NS(=O)(=O)c2cc3c4c(cccc4c2)C(=O)NC3=O)cc1C,15µM*,16µM*,-3%,28%,-9%,-6%
Cc1ccc(NC(=O)c2cc(-c3ccco3)nc3ccccc23)cc1S(=O)(=O)N1CCOCC1,3%,u,-2%,-1%,-11%,-3%
CCn1c(C)cc(C(=O)CSc2nnc(-c3ccco3)o2)c1C,21%,u,1%,6.5µM*,14%,u
Cc1cc(N2CCN(C)CC2)nc2ccc(NC(=S)N3CCCCC3)cc12,18µM*,10%,1%,u,2%,20%
COc1cccc(-n2c(SCC(=O)Nc3nccs3)nnc2-c2ccoc2C)c1,3%,u,-1%,21%,1%,-3%
COc1ccc(-n2ccn(CC(=O)Nc3ccccc3OC)c(=O)c2=O)cc1,-1%,u,0%,0%,1%,5%
COc1cc(NC(=O)c2cc3sccc3n2C)cc(OC)c1,25%,u,7%,0%,5.8µM*,u
Cc1occc1C(=O)N/N=C/C1=C(N2CCOCC2)C(=C\c2ccc(Cl)cc2)/CC1,18µM*,7%,1%,u,6%,5%
Cc1ccc(SC2=C(N(C)C)C(=O)c3ccccc3C2=O)cc1,12µM*,x,x,u,x,x
O=C(Nc1ccc(N2CCN(C(=O)c3ccco3)CC2)c(Cl)c1)c1cccnc1,-1%,6.5µM*,-3%,0%,-12%,3%
